The values below come from PubChem BioAssay (NCI).

About 79,000 compounds went through this panel and 15% of them were active in at least one assay; those are over-represented in the sample as a whole. A number with no mark means an inactive call. Activity calls are given as the source filed them. No stated cut-off is given here; in the data, active means growth inhibition above about 70%; inactive means the rest.

The nature of test [1]: NCI Yeast Anticancer Drug Screen. Data for the rad50 strain (AID 155).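 Further: 0% = growth of vehicle-only cultures of the same strain.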 The following applies: S. cerevisiae rad50 strain growth inhibition; at 50.0 µM; active compounds read high. The procedure, abridged:
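Genetically altered yeast (DNA repair pathway); compound treatment; growth inhibition vs vehicle ctrl.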

Test [2] is described as follows: NCI Yeast Anticancer Drug Screen. Data for the mec2-1 strain (AID 157). The settings on record: S. cerevisiae mec2-1 strain, at 50.0 µM, active compounds read high. The procedure, abridged: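 Mutant yeast (mec2-1) grown with compound; growth inhibition relative to vehicle control reported.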
Test [3] in a line: NCI Yeast Anticancer Drug Screen. Data for the sgs1 mgt1 strain (AID 161).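 Further: 0% = growth of cultures given vehicle only.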 The following applies: S. cerevisiae sgs1 mgt1 strain, at 50.0 µM, active compounds read high. The procedure, abridged: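 Yeast cells carrying a defined DNA-repair defect were exposed to test compounds. Growth inhibition was measured relative to vehicle-treated controls.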
The nature of test [4]: NCI Yeast Anticancer Drug Screen. Data for the cln2 rad14 strain (AID 165).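 Further: 0% = growth equal to vehicle treated cultures.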 The following applies: S. cerevisiae cln2 rad14 strain, at 50.0 µM, active compounds read high. The gist of the method:
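Readout is yeast growth inhibition versus vehicle-treated controls, using a strain with cln2 and rad14 alterations exposed to compound.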

The nature of test [5]: NCI Yeast Anticancer Drug Screen. Data for the bub3 strain (AID 167). The following applies: S. cerevisiae bub3 mutant strain, at 50.0 µM, active compounds read high. The gist of the method: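 Yeast carrying a defined mutation is treated with each compound, and growth is compared with that of vehicle-exposed cells to give inhibition.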
A short description of test [6]: NCI Yeast Anticancer Drug Screen. Data for the mlh1 rad18 strain (AID 175). The following applies: S. cerevisiae mlh1 rad18 strain growth inhibition; at 50.0 µM; active compounds read high. The procedure, abridged:
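Genetically defined yeast (DNA repair-deficient) exposed to compounds; growth inhibition determined relative to vehicle.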

For the compound `CC(C)(C)NC(=O)CCC1C(C(=O)NC(C)(C)C)C2(Cl)C(Cl)=C(Cl)C1(Cl)C2(Cl)Cl` (stereo not given), the growth inhibition in test [1] was 6.2%; in test [2], 12%; in test [3] it was 1.6%; in test [4], 9.8%; in test [5] it was 15.6%; in test [6], -2.05%.
`O=C(Nc1ccc(S(=O)(=O)N2CCCCC2)cc1)OC1CCCC1`: the growth inhibition in test [1] is 3.85%; in test [2], 14.7%; in test [3], 1.15%; in test [4], 18.9%; in test [5] it was 14.8%; in test [6] it was -12.6%.
With `Fc1cccc(-c2nnc(-c3cccc4ccccc34)o2)c1`, the growth inhibition was -8.65% in test [1]; -1.8% in test [2]; -0.5% in test [3]; -49.8% in test [4]; 1.45% in test [5]; -5.1% in test [6].
Turning to `CSc1ncnc2c1ccn2C1OC(COP(=O)(O)O)C(O)C1O` (stereo not given), the growth inhibition in test [1] is 21.8%; in test [2], -1.35%; in test [3], -3.4%; in test [4], -2.45%; in test [5], -37%; in test [6], -2.15%.
For the compound `O=C1c2cc(Cl)ccc2NC(=NC2CCCC2)C2CSCN12` (stereo not given), the growth inhibition is 7.8% in test [1]; -13.2% in test [2]; 2.8% in test [3]; -6.35% in test [4]; -22.8% in test [5]; 16.6% in test [6].
As to `CCOC(=O)NN(C(=O)OCC)C(C(C)=O)c1ccccc1` (stereo not given), the growth inhibition was 3.95% in test [1]; -3.35% in test [2]; -10.8% in test [3]; -9.35% in test [4]; -0.7% in test [5]; 17.3% in test [6].
In the case of `COc1cc([C@@H]2c3cc4c(cc3[C@@H](Nc3ccccc3C(=O)c3ccccc3)[C@H]3COC(=O)[C@H]23)OCO4)cc(OC)c1OC`, the growth inhibition in test [1] was 9.35%; in test [2] it was 9.95%; in test [3], -18.5%; in test [4] it was 13.2%; in test [5] it was 1.05%; in test [6], -34.5%.
Turning to `O=C1CSC(=S)N1/N=C/c1ccc([N+](=O)[O-])s1`, the growth inhibition in test [1] was 97.8% (active); in test [2], 98.8% (active); in test [3], 98.3% (active); in test [4] it was 98.5% (active); in test [5], 98.8% (active); in test [6] it was 98.8% (active).
Take `COC(=O)c1nc(N)nc(C(=O)OC)c1C(=O)c1ccc2ccccc2c1`: the growth inhibition in test [1] is -4.75%; in test [2], -13%; in test [3], 10.8%; in test [4], -2.8%; in test [5], 3.9%; in test [6], 9.4%.
As to `CC(=O)Nc1ccc(S(=O)(=O)NNC(=O)NNS(=O)(=O)c2ccc(NC(C)=O)cc2)cc1`, the growth inhibition in test [1] was -6.15%; in test [2] it was -7.2%; in test [3] it was -11.5%; in test [4], 2.5%; in test [5], -7%; in test [6], -10.4%.
Regarding `COc1cccc2c(NCCCCCO[N+](=O)[O-])cc[n+](C)c12`, the growth inhibition in test [1] was 25.7%; in test [2], -24.4%; in test [3] it was 9.85%; in test [4], 8.7%; in test [5], 16.6%; in test [6] it was 29.1%.
For the compound `CC(C)OC1(c2ccccc2)c2cccc3cccc(c23)C1(O)c1ccccc1` (stereo not given), the growth inhibition in test [1] is 18.2%; in test [2], -3.6%; in test [3] it was 22.8%; in test [4], 7.7%; in test [5], 3.35%; in test [6] it was 6.75%.
`COc1ccc(C(O)Cc2ccccc2)cc1` (stereo not given): the growth inhibition in test [1] is -4.9%; in test [2], -19.4%; in test [3] it was 5.6%; in test [4], -16.9%; in test [5] it was -18.4%; in test [6], -6.4%.
For `COC1=CC(=O)C(c2cc(O)c(OC)cc2O)=CC1=O`, the growth inhibition in test [1] was -0.15%; in test [2] it was 4.45%; in test [3] it was -3.65%; in test [4], -8.65%; in test [5], 4.5%; in test [6], 5.2%.
For `CC(=O)Nc1ccc2c(c1)Cc1ccc(S(C)(=O)=O)cc1-2`, the growth inhibition in test [1] is 23.9%; in test [2] it was -7.15%; in test [3] it was 10.9%; in test [4] it was 6.9%; in test [5] it was 0.65%; in test [6] it was 44.1%.
Consider `CC(C)CCCOC(=O)c1ccccc1`, for which the growth inhibition in test [1] is 3.05%; in test [2] it was -6.5%; in test [3], -1.65%; in test [4], -3.2%; in test [5], 21.6%; in test [6], -1%.
Consider `CC(=O)CC(=O)N1CCCCCCC1`, for which the growth inhibition is -34% in test [1]; -57.5% in test [2]; -12.4% in test [3]; -8.4% in test [4]; -23.2% in test [5]; -34.2% in test [6].
For `COc1[nH]c2ccccc2c1C=O`, the growth inhibition is 45.1% in test [1]; 30.6% in test [2]; 22.3% in test [3]; 17.1% in test [4]; 11% in test [5]; 24.1% in test [6].
For `Cn1c2cc(Cl)c(Cl)cc2nc2cc3c(cc21)c(Cl)c(=O)c1cc2cc(Cl)c(Cl)cc2cc13`, the growth inhibition in test [1] was 31.8%; in test [2] it was 8.65%; in test [3], 11.3%; in test [4], 25.9%; in test [5], -2.85%; in test [6] it was 20.3%.
For the compound `c1ccc(B2Nc3ccccc3O2)cc1`, the growth inhibition in test [1] was 18.1%; in test [2] it was 7.05%; in test [3] it was 5.3%; in test [4], 18.4%; in test [5], 43%; in test [6], 39.5%.
Consider `CC(C)CC1OCC(C)(C)C(C(C)C)O1` (stereo not given), for which the growth inhibition was -8% in test [1]; -6.1% in test [2]; -17.4% in test [3]; 2% in test [4]; -0.4% in test [5]; 0.4% in test [6].
Turning to `CCOP(=O)(OCCN(C)C)C(c1ccccc1)c1ccccc1` (stereo not given), the growth inhibition in test [1] was 19.9%; in test [2] it was -3.85%; in test [3], -10.8%; in test [4], -6.25%; in test [5] it was -9.75%; in test [6], 34.6%.
As for `C/C(Cc1ccccc1)=N\NC(N)=S`, the growth inhibition in test [1] is 13.3%; in test [2], 1.15%; in test [3], 27.6%; in test [4], -12.7%; in test [5], 8.5%; in test [6] it was 29.5%.
Regarding `Cc1cc(N=C2C=C(Nc3cc(C)on3)C(=O)c3ccccc32)no1`, the growth inhibition in test [1] is -8.9%; in test [2], -1.25%; in test [3] it was -21.4%; in test [4], 1.05%; in test [5], -14.7%; in test [6], 6.05%.
Regarding `OCCNc1ncnc2[nH]ncc12`, the growth inhibition in test [1] is 2.75%; in test [2] it was -6.1%; in test [3], -20.6%; in test [4] it was -21.8%; in test [5], -24.2%; in test [6] it was 5.55%.
As for `Cc1ccc(S(=O)(=O)NC2C(=O)c3ccccc3C(=O)C2n2ccnc2)cc1` (stereo not given), the growth inhibition in test [1] is 4.85%; in test [2] it was -1.8%; in test [3], 0.75%; in test [4] it was 2.75%; in test [5] it was 7.8%; in test [6], -21.5%.
Consider `COc1cc2c(cc1OC)C(=O)Cc1ccc3c(c1CN(C)CC2)OCO3`, for which the growth inhibition in test [1] is -19.9%; in test [2] it was -42.7%; in test [3] it was -21.7%; in test [4] it was 2.7%; in test [5], -40.5%; in test [6], -17.9%.
Consider `CS(=O)(=O)OCCCCCCCCCCCC1C=CCC1` (stereo not given), for which the growth inhibition in test [1] is 10.3%; in test [2] it was -32.4%; in test [3], 5.15%; in test [4], 11.8%; in test [5], -8.25%; in test [6] it was 3.1%.
On to `COc1ccc(NC(=S)NC(=O)c2ccccc2)cc1OC`, for which the growth inhibition in test [1] was 31.8%; in test [2], 4.15%; in test [3], 21.9%; in test [4], 3%; in test [5], -1.2%; in test [6], 15.4%.
With `Cc1cccc(C)c1NC(=O)Nc1cccc(Cl)c1`, the growth inhibition in test [1] was 6.3%; in test [2] it was 15.6%; in test [3], 7.7%; in test [4] it was -0.5%; in test [5], 11%; in test [6], -0.8%.
On to `Cc1ccc(C)c(NC(=O)C(=O)C2C(=O)N(c3ccccc3)N=C2N)c1` (stereo not given), for which the growth inhibition was -38.5% in test [1]; -29.4% in test [2]; -1.25% in test [3]; 1.9% in test [4]; -26.4% in test [5]; -14% in test [6].
As for `COc1ccccc1C(=O)N/N=C/c1ccccc1Cl`, the growth inhibition in test [1] was 4.25%; in test [2], 35.3%; in test [3], 32.4%; in test [4], -4.3%; in test [5], 9.05%; in test [6] it was 30.1%.
Consider `O=C1c2ccccc2C(O)(C#Cc2ccccc2)c2c1c(-c1ccccc1)c1ccccc1c2-c1ccccc1` (stereo not given), for which the growth inhibition in test [1] is 14.7%; in test [2], 6.15%; in test [3] it was 15.7%; in test [4], 9.75%; in test [5] it was -8.3%; in test [6], 10.4%.
On to `O=c1[nH]cc(Cl)cc1Cl`, for which the growth inhibition is 0.05% in test [1]; 3.85% in test [2]; -4% in test [3]; -8.35% in test [4]; 2.3% in test [5]; -1.45% in test [6].
Take `O=C(OC1CCCCC1)C(=O)OC1CCCCC1`: the growth inhibition in test [1] was 3.3%; in test [2] it was -2.3%; in test [3], 1.35%; in test [4], -37.2%; in test [5], -5.45%; in test [6], 14%.
Take `COC1OC2COC(C)(C)OC2C1OS(=O)(=O)c1ccc(C)cc1` (stereo not given): the growth inhibition was -1.75% in test [1]; 12.6% in test [2]; 6.4% in test [3]; -17.1% in test [4]; -0.5% in test [5]; 29.6% in test [6].
On to `Clc1ccc2c(c1)nnn2OC1CCCC1`, for which the growth inhibition in test [1] was 10.4%; in test [2] it was -3.7%; in test [3], -11.1%; in test [4] it was -24.9%; in test [5] it was -10.8%; in test [6] it was -6.8%.
Consider `Oc1ccc(N=Cc2ccc(C=Nc3ccc(O)cc3)cc2)cc1`, for which the growth inhibition in test [1] is -22.9%; in test [2], -12.6%; in test [3], -19%; in test [4], -7.7%; in test [5], -13.4%; in test [6], -16.4%.
With `Cc1nnc(N)c(C#N)c1C`, the growth inhibition in test [1] was -8.45%; in test [2], 2.3%; in test [3], 16.6%; in test [4], -56.9%; in test [5], 4.45%; in test [6] it was -1.85%.
For `O=C(O)c1ncn2c(=O)n(CCCl)nnc12`, the growth inhibition was -18.9% in test [1]; -16.4% in test [2]; -15.8% in test [3]; -27.8% in test [4]; -0.55% in test [5]; 9.2% in test [6].
